This passage reports activation results from PubChem BioAssay AID588814 (The Scripps Research Institute Molecular Screening Center, 2011).

About 1,200 (0.33%) of roughly 360,000 compounds were called active. This is one part of a sample in which actives are shown more often than they occur.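 The calls were made as follows: active = activation above the run's mean compound activation plus 3 SD (cut at about 16% in these data); inactive = the rest.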

Chain of Muscarinic acetylcholine receptor M1 (Homo sapiens) (P11229 whole entry, looked up): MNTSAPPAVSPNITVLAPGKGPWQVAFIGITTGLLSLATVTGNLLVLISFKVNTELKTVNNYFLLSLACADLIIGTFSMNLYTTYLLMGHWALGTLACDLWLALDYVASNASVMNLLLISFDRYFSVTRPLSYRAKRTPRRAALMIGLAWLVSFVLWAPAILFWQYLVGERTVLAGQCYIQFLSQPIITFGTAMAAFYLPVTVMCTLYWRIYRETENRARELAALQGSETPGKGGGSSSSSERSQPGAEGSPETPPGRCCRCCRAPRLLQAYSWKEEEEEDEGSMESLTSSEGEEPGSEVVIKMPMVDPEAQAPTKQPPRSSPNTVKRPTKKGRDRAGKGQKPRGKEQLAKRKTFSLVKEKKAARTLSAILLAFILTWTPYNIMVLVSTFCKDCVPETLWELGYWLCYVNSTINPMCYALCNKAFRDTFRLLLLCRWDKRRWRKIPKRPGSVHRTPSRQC

This assay has as its target Muscarinic acetylcholine receptor M1 (Homo sapiens) (UniProt P11229). The experiment in a line: human M1 muscarinic receptor agonists, primary screen, Fluo-8 calcium fluorescence, CHO-K1 cells, HTS (AID 588814).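 Also: peak over basal fluorescence ratio within a 140 s kinetic read after compound addition.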 To be noted: CHO-K1 hM1, Fluo-8 calcium fluorescence, agonist mode; at 3 µM; active compounds read high; 0% DMSO, 100% acetylcholine EC100.
As for `COc1ccc(CNC(=O)CN(C(=O)c2csnn2)c2cnc3ccccc3c2)cc1`, the activation is -11.5% (inactive).

In the case of `CN(C)c1ccc(/C=C2\NC(=S)N(Cc3ccccc3)C2=O)cc1`, the activation was 47.3% (active). For `COc1cccc(CNCCc2c[nH]c3ccccc23)c1OCc1ccccc1F` the value was 16.5% (active); for `CCOc1ccc(CCNC(=O)COC(=O)c2c(OC)cccc2OC)cc1OCC`, 0.68% (inactive); for `Cc1ccc(S(=O)(=O)Oc2ccc(/C=N/NC(=O)c3c(Cl)cnn3C)cc2)cc1`, -4.49% (inactive). The same measure for `O=C(CN(Cc1ccccc1)C(=O)CCC(=O)Nc1ccccn1)NCCc1ccccc1`: -5.06% (inactive). The same measure for `C=CCNC(=S)N1CCc2[nH]c3ccccc3c2C1`: 2.34% (inactive); for `CCOC(=O)c1nnn2c3ccccc3c(=O)n(C)c12`: -1.59% (inactive).

With `Cc1ccc(-c2nnc(C)c(N3CC(C)OC(C)C3)n2)cc1` (stereo not given), the activation is -3.38% (inactive). For `CC1CCC2(CC1)NC(=O)N(CC(=O)c1ccc3c(c1)OCO3)C2=O` (stereo not given), the activation was -2.81% (inactive).

With `COc1ccc(CN2C(=O)C(CC(=O)NCCCCc3ccccc3)CC(C(=O)N3CCOCC3)=C2C)cc1` (stereo not given), the activation was 3.01% (inactive). For `COc1ccc(NC(=O)Cn2nnc(C(=O)NCCc3ccc(OC)c(OC)c3)c2N)cc1` the value was -1.8% (inactive); for `O=S(=O)(Nc1ccc(Cl)cn1)c1cnc(Cl)c(Br)c1`, -0.28% (inactive); for `O=C(CCc1ccccc1)NNC(=O)COc1ccc(Cl)cc1`, 1.21% (inactive). Take `Nc1c(C(=O)c2cccs2)sc2nsc(SCCN3CCCCC3)c12`: the activation is 40.6% (active). The same measure for `CN(C(=O)COC(=O)c1ccc(Br)o1)c1c(N)n(Cc2ccccc2)c(=O)[nH]c1=O`: -3.72% (inactive). The same measure for `O=C(Nc1ccc2ccccc2c1)/C(=C\c1ccc2c(c1)OCO2)NC(=O)c1ccco1`: -10.2% (inactive); for `Cc1onc(-c2ccccc2)c1C(=O)N1CCN(S(=O)(=O)c2ccccc2C(F)(F)F)CC1`: -3.88% (inactive); for `COc1cc(OC)c(-n2cc(-c3ccc(Cl)cc3)[nH]c2=O)cc1Cl`: 58% (active). For `CN1C=CC=C/C1=C1\SC(=S)N(Cc2ccccc2)C1=O` the value was -13.4% (inactive).

Turning to `COc1cccc(CNC(=O)c2nnn(CC(=O)Nc3cc(Cl)ccc3C)c2N)c1`, the activation was 2.49% (inactive). As to `COc1ccc(C(=O)/C=C/Nc2ccccn2)cc1`, the activation was 55% (active). The same measure for `Cc1ccc(/C=N/NC(=O)C(NC(=O)c2ccccc2)c2n[nH]c(=O)c3ccccc23)cc1` (stereo not given): -2.92% (inactive); for `Cc1occc1-c1nnc(SCC(=O)NC2(C#N)CCCC2)n1C`: -1.84% (inactive). As to `Cc1ccc(NC2=C(Cl)C(=O)OC2OC(=O)c2ccccc2C)cc1` (stereo not given), the activation was -9.26% (inactive).
